In PubChem BioAssay AID651820 (National Center for Advancing Translational Sciences (NCATS), 2012):
In all, about 340,000 compounds went through this assay and about 12,000 (3.5%) were called active. Another 18% or so got no clear call; they are omitted. The sample holds actives, similar compounds and a random draw of the others, so the mix is not that of the screen. Unmarked numbers belong to inactive results. Calls come from the whole dose curve; as a rule, active = well fitted inhibition curve with a large enough effect; inconclusive = small, poorly fitted or top-dose-only effect, or another doubt; inactive = no such curve, though single readings can be large or run the other way.

Experiment: qHTS Assay for Inhibitors of Hepatitis C Virus (HCV)
Settings: Huh7.5.1 HCVcc-Cre infection, luciferase reporter, 44 h; series mostly up to 41.8 µM; activity change, negative = inhibition: at the top concentration
In short: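 HCVcc-Cre virus at an moi near 0.5 was added right after compound to cells cultured 4 h from seeding (1,000 cells/well). Luciferase activity was determined 44 h later, 15 min after substrate addition at RT.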
% is set by controls: 0 for no effect and ±100 for the full control effect; potency is the fitted concentration of half-maximal effect.

In order of falling “activity change, negative = inhibition” value:
1. COc1ccccc1C(=O)NCC(=O)NCCSc1ccc(Br)cc1  31.4%
2. Cc1ccc(C)c(NC(=O)C(c2ccccc2)N2CCN(CC(=O)NC3CC3)CC2)c1 (stereo not given)  20.5%
3. Fc1ccc2cnc(-c3ccccc3)cc2c1  16.1%
4. CCOc1ccc(OCC(=O)OC(C)C(=O)NC2CCCCC2C)cc1 (stereo not given)  14.8%
5. CCCn1c(N)c(N(CCOC)C(=O)C2CCCC2)c(=O)[nH]c1=O  11.3%
6. COCCn1c(SC(C)C(=O)NC2CC2)nnc1-c1cccc(C)c1 (stereo not given)  9.78%
7. CCN(CC(=O)Nc1c(F)cccc1F)C(=O)Cc1cccs1  5.83%
8. COc1ccccc1CNC(=O)COC(=O)CNS(=O)(=O)c1ccc(NC(C)=O)cc1  3.91%
9. COC(=O)[C@]1(CC(C)C)N[C@H](c2ccc(SC3CCCCC3)cc2)[C@@H]2C(=O)N(C)C(=O)[C@@H]21  3.15%
10. CCOC(=O)c1c(NC(=O)CSc2nnc(C)c(=O)[nH]2)sc2c1CCC2  2.84%
11. Nc1c(C(=O)OCC(=O)Nc2ccc(OC(F)F)cc2)[nH]c(=O)[nH]c1=O  1.46%
12. CC(=O)c1cccc(NC(=O)c2ccncc2)c1  1.02%
13. COC(=O)c1c(NC(=O)C2CC(C)=C(C)CC2C(=O)O)sc2c1CCCCC2 (stereo not given)  0.726%
14. CC1CCCN(C(=O)c2cc(-c3ccco3)nc3ccccc23)C1 (stereo not given)  0.714%
15. C/C=C/c1ccc(OCCOc2ccc(C=O)cc2OC)c(OC)c1  0.431%
16. COC(=O)[C@]1(C)CCC[C@@]2(C)C3CC[C@]4(OC(C)=O)C[C@@]3(CCC21)CC4=NO (stereo not given in full)  0.298%
17. CCS(=O)(=O)NCCc1ccc(OC)c(OC)c1  -0.766%
18. CC(C)(C)OC(=O)NCCCCCNC(=O)c1[nH]cnc1C(=O)Nc1nccs1  -1.35%
19. COC(=O)c1c(NC(=O)CCCC(=O)O)sc2c1CCCCC2  -1.74%
20. NC(=O)COC(=O)/C=C/c1ccc2ccccc2n1  -4.15%
21. Cc1cccc(OCCC(=O)OCc2csc(CC(=O)Nc3ccccc3C)n2)c1  -5.01%
22. CCOc1ncccc1C(=O)OCC(=O)Nc1cccc(S(=O)(=O)N2CCCCCC2)c1  -5.14%
23. O=C(CCNC(=O)c1ccc(Br)cc1)Nc1cccc(S(=O)(=O)N2CCCCC2)c1  -9.26%
24. COc1ccc(OCCCCN2CCC(C)CC2)cc1  -9.49%
25. Nc1nc(NCCCN2CCOCC2)nc(Nc2ccccc2)c1[N+](=O)[O-]  -9.65%
26. COC(=O)c1c(NC(=O)CCN2CCOCC2)sc2c1CCCC2  -13.5%
27. Nc1nc(Nc2ccccc2)nc(NCCO)c1[N+](=O)[O-]  -14.4%
28. COc1ccc(CCNc2nc(C)cc(C)n2)cc1OC  -14.5%
29. CSc1nsc(NC(=O)Nc2ccccc2)n1  -15.8%
30. COC(=O)c1ccc(COc2ccc(/C=C/C(=O)c3ccc(OC)c(CSCC(=O)O)c3)cc2OC)cc1  -18.3%
31. O=c1ccc(S(=O)(=O)N2CCCC2)cn1Cc1nc(-c2ccccc2)no1  -19.5%
32. COc1cc(C(=O)NCC(=O)NCCSc2ccc(Br)cc2)cc(OC)c1OC  -19.6%
33. Cc1nc2ccccc2c2oc(C(=O)NCCCN3CCC(C)CC3)cc12  -20.7%
34. CC(C)Oc1ccc(S(=O)(=O)N2CCOCC2)cc1NC(=O)C1CSC2(C)CCC(=O)N12 (stereo not given)  -20.8%
35. Cc1nc(-c2ccc(F)cc2)c(CC(=O)Nc2cccc(S(=O)(=O)N3CCOCC3)c2)s1  -22.3%
36. COc1ccc2c(c1)C(=O)Nc1cc(Cl)ccc1N2  -25.5%
37. CCOc1ccccc1-c1cc(C(=O)N/N=C(\C)c2cccnc2)c2ccccc2n1  -26.8%

In order of rising activity change, negative = inhibition:
1. COC(=O)[C@]1(C)N[C@H](CN(C)C(=O)c2ccc(C(C)(C)C)cc2)[C@@H]2C(=O)N(C)C(=O)[C@@H]21  -14.2% [at 8.37 µM]
2. COc1ccc(/C=C/C(=O)c2ccc(OC)cc2O)cc1  1.23% [at 8.37 µM]
3. CCc1noc(C)c1C(=O)N1CCCSC1=Nc1ccccc1OC  9.92% [at 8.37 µM]

In the case of `COCOc1cc(O)c(C(=O)/C=C/c2ccc(OCOC)c(OCOC)c2)c(OCOC)c1`, the Potency is reported as 7.94 µM (active).
For `COC(=O)c1c(NC(=O)CSc2nncs2)sc2c1CCCCC2`, the Potency was 7.08 µM (active).
In the case of `CCOC(=O)c1c(NC(=O)CSc2nnc(CN3CCOCC3)n2C)sc2c1CCCC2`, the Potency is reported as 22.4 µM (active).
For `CCOc1cccc(/C=C/c2ccc3ccccc3n2)c1OC(C)=O`, the Potency was 11.2 µM (active).
With `COc1cccc(Nc2nc(N)c([N+](=O)[O-])c(NCc3ccco3)n2)c1` the Potency was 10 µM (active).
With `C/C=C/c1ccc(OCCCCN2CCC(C)CC2)c(OC)c1` the Potency was 14.1 µM (active).
For `COc1cc2c3c(c1)/C(=C1/SC(=S)NC1=O)C(=O)N3C(C)(C)C=C2C`, the Potency was 25.1 µM (active).
For `CCSc1nsc(NC(=O)Nc2cccc(C(C)=O)c2)n1`, the Potency was 11.2 µM (active).
In the case of `COc1ccc(CCNc2ncnc3nc[nH]c23)cc1OC`, the Potency is reported as 11.2 µM (active).
In the case of `CCC1CCCCN1CCCNC(=O)c1cc2c(Cl)nc3ccccc3c2s1` (stereo not given), the Potency is reported as 8.91 µM (active).
